Calls of active or inactive are those of the source. The calls were made as follows: active = hit-call score of the fitted dose curve at least 0.9, where 1 is the maximum; inactive = score below 0.9.
Key:
Details in all cases: primary human HUVEC with PBMC; actives raise or lower the signal
[1] = read-out: Macrophage colony-stimulating factor (MCSF), CSF1 (gene 1435); assay: BSK_LPS_MCSF: BioMAP Diversity Plus: LPS Assay for Macrophage colony-stimulating factor (MCSF) Biomarker Activity (AID 2283083)
Summary of the method: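 Human umbilical vein endothelial cells co-cultured with peripheral blood mononuclear cells were exposed to compound for 24 h. M-CSF levels were measured by ELISA, and bidirectional curve fitting used DMSO as the negative control and baseline.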

[2] = read-out: Tissue Factor, F3 (gene 2152); assay: BSK_LPS_TissueFactor: BioMAP Diversity Plus: LPS Assay for Tissue Factor Biomarker Activity (AID 2283084)
Summary of the method: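 Human umbilical vein endothelial cells co-cultured with peripheral blood mononuclear cells were dosed and stimulated with LPS. Cell-surface CD142 was quantified by ELISA at 24 h. Activity was fitted bidirectionally against DMSO baseline.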

[3] = read-out: Tumor necrosis factor (Homo sapiens) (UniProt P01375); assay: BSK_LPS_TNFa: BioMAP Diversity Plus: LPS Assay for Tumour Necrosis Factor alpha (TNFa) Biomarker Activity (AID 2283085);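 as to AC50: TNFa protein level quantified by ELISA in the co-culture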
Summary of the method: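 HUVEC/PBMC co-culture, LPS-stimulated; 24 h post-dose; TNFa by ELISA; gain or loss of signal fitted bidirectionally vs DMSO baseline.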

[4] = read-out: Vascular cell adhesion molecule 1 (VCAM1), VCAM1 (gene 7412); assay: BSK_LPS_VCAM1: BioMAP Diversity Plus: LPS Assay for Vascular cell adhesion molecule 1 (VCAM1) Biomarker Activity (AID 2283086)
Summary of the method: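 ELISA read-out of VCAM-1 at 24 h post-dosing in an LPS-driven HUVEC/PBMC primary human co-culture; gain or loss of signal fitted bidirectionally against DMSO baseline. Cytotoxicity tracked in parallel cultures by SRB total-protein staining.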

[5] = read-out: CD38, CD38 (gene 952); assay: BSK_SAg_CD38: BioMAP Diversity Plus: SAg Assay for CD38 Biomarker Activity (AID 2283087)
Summary of the method: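 Measures CD38 on a human endothelial/PBMC co-culture driven by SEB and TSST-1, 24 h after compound exposure, using ELISA with fluorescence detection; DMSO defines baseline for bidirectional curve fitting.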

[6] = read-out: CD40, CD40 (gene 958); assay: BSK_SAg_CD40: BioMAP Diversity Plus: SAg Assay for CD40 Biomarker Activity (AID 2283088)
Summary of the method: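 Human umbilical vein endothelial cells co-cultured with PBMC; CD40 levels measured by ELISA with fluorescence read-out 24 h after chemical dosing. Gain or loss of signal fitted bidirectionally against DMSO baseline.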

[7] = read-out: CD69, CD69 (gene 969); assay: BSK_SAg_CD69: BioMAP Diversity Plus: SAg Assay for CD69 Biomarker Activity (AID 2283089);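 as to AC50: cell surface CD69 protein quantified by ELISA with fluorescence detection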
Summary of the method: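 ELISA, fluorescence read-out: CD69 on human umbilical vein endothelial cell + PBMC co-culture, 24 h post-dosing. Gain or loss of signal fitted bidirectionally against DMSO baseline.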

[8] = read-out: Monocyte Chemoattractant Protein-1 (MCP1), CCL2 (gene 6347); assay: BSK_SAg_MCP1: BioMAP Diversity Plus: SAg Assay for Monocyte Chemoattractant Protein-1 (MCP1) Biomarker Activity (AID 2283090)
Summary of the method: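 Values derive from bidirectional fitting of ELISA-measured MCP1 against DMSO controls. Readings were taken 24 h after dosing human vascular endothelial cells co-cultured with peripheral blood mononuclear cells under superantigen stimulation.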

[9] = read-out: Monokine induced gamma interferon (MIG), CXCL9 (gene 4283); assay: BSK_SAg_MIG: BioMAP Diversity Plus: SAg Assay for Monokine induced gamma interferon (MIG) Biomarker Activity (AID 2283092)
Summary of the method: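 ELISA readout of MIG/CXCL9; primary human umbilical vein endothelial cells co-cultured with peripheral blood mononuclear cells; 24 h post-dose; gain/loss fit vs DMSO baseline.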

[10] = read-out: E-selectin (Homo sapiens) (UniProt P16581); assay: BSK_SAg_Eselectin: BioMAP Diversity Plus: SAg Assay for Eselectin Biomarker Activity (AID 2283091)
Summary of the method: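 HUVEC co-cultured with PBMC, compound dosed then read at 24 h; E-selectin measured by ELISA. Activity fitted bidirectionally against DMSO as negative control and baseline.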

Measured: AC50

Chain of E-selectin (Homo sapiens) (P16581 whole entry, looked up): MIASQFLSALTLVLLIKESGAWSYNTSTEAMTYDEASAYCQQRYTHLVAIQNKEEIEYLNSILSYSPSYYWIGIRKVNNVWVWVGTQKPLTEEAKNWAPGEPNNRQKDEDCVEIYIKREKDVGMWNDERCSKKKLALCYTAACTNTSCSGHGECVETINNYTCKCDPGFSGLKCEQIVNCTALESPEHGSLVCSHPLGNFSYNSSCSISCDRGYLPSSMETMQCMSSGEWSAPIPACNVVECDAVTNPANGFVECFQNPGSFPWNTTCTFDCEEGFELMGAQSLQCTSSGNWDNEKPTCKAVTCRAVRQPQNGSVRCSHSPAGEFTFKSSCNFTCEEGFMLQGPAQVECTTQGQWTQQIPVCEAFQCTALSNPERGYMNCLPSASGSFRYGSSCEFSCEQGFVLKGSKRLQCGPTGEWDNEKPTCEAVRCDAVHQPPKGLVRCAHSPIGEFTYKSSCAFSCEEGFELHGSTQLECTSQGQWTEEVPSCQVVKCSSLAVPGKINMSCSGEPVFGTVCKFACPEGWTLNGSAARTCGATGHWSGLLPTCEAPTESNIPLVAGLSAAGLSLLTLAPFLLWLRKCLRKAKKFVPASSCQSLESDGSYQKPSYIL
Chain of Tumor necrosis factor (Homo sapiens) (P01375 whole entry, looked up): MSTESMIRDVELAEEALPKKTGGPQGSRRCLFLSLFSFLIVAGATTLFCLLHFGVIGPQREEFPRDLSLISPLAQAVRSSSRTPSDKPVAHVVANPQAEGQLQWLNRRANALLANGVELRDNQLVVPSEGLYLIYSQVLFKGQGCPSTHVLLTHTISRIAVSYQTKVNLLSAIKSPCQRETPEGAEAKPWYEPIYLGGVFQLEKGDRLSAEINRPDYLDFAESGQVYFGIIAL

COC(=O)c1ccccc1O
not listed: [10]
inactive: all other assays above

C=CC(=C)CCC=C(C)C
inactive: all assays above

CCOCCO
inactive: all assays above

Nc1ccc(Nc2ccccc2)cc1
active: [1] 8.31 µM | [3] 20 µM | [4] 7.32 µM | [5] 3.97 µM | [6] 3.97 µM | [7] 3.97 µM | [8] 9.88 µM | [9] 15.7 µM
inactive: [2]

CC(C)=CCC/C(C)=C/CO
inactive: all assays above

COc1ccc(/C=C/S(=O)(=O)NC(=O)c2ccc(C)cc2Cl)cc1
active: [6] 4.18 µM
inactive: all other assays above

Cn1c(=O)c2c(ncn2C)n(C)c1=O
not listed: [10]
inactive: all other assays above

COC(=O)c1c(Cl)c(Cl)c(C(=O)OC)c(Cl)c1Cl
active: [1] 20 µM | [6] 20 µM
inactive: all other assays above

Clc1nc(Cl)c(Cl)c(Cl)c1Cl
active: [1] 32.2 µM | [2] 33.1 µM | [3] 31.7 µM | [4] 32.3 µM | [5] 34.4 µM | [6] 30 µM | [7] 26.3 µM | [8] 31.4 µM | [10] 25.1 µM | [9] 31.2 µM

O=C(O)CCN(C1(C(=O)NO)CCCC1)S(=O)(=O)c1ccc(Oc2ccc(F)cc2)cc1
inactive: all assays above

CC(C)CCCCCCOC(=O)c1ccc(C(=O)OCCCCCCC(C)C)c(C(=O)OCCCCCCC(C)C)c1
inactive: all assays above

CCOC(=O)COc1ccc2c(c1)CC(NCC(O)c1cccc(Cl)c1)CC2 (configuration not stated)
active: [1] 34.5 µM | [4] 31.3 µM | [5] 29.2 µM | [6] 28.8 µM | [7] 18.3 µM | [8] 27.7 µM
inactive: [2] | [3] | [10] | [9]

Cn1c(=O)cc(Oc2ccc(F)cc2F)c2cnc(NCC(C)(C)O)nc21
active: [2] 0.58 µM | [3] 5.06 µM
inactive: all other assays above

CCCCCCCCO
inactive: all assays above

O=C(O)c1cccc(N(Cc2cccnc2)c2ccc(OC(F)F)c(OC(F)F)c2)c1
active: [2] 9.14 µM | [3] 1.95 µM | [4] 15.9 µM | [5] 3.61 µM | [6] 13.7 µM | [7] 4.01 µM | [8] 6.77 µM | [10] 1.81 µM
inactive: [1] | [9]

CC(C)=CCCC(C)CCO (configuration not stated)
not listed: [10]
inactive: all other assays above

CCCCCCCCCCCCc1ccccc1
active: [6] 31.8 µM
inactive: all other assays above

COc1ccc2sc(C(=O)Nc3nnn[nH]3)c(OC(C)C)c2c1
active: [1] 14.1 µM | [2] 33.2 µM | [3] 28.9 µM | [4] 8.99 µM | [5] 16.2 µM | [6] 9.27 µM | [7] 19.9 µM | [8] 15.4 µM | [9] 27.8 µM

CC(=O)OC[C@H]1O[C@@](COC(C)=O)(O[C@H]2O[C@H](COC(C)=O)[C@@H](OC(C)=O)[C@H](OC(C)=O)[C@H]2OC(C)=O)[C@@H](OC(C)=O)[C@@H]1OC(C)=O
not listed: [10]
inactive: all other assays above

CC[C@H]1OC(=O)[C@H](C)[C@@H](O[C@H]2C[C@@](C)(OC)[C@@H](O)[C@H](C)O2)[C@H](C)[C@@H](O[C@@H]2O[C@H](C)C[C@H](N(C)C)[C@H]2O)[C@](C)(O)C[C@@H](C)C(=O)[C@H](C)[C@@H](O)[C@]1(C)O
not listed: [10]
inactive: all other assays above

CC(=O)OCCC(C)C
not listed: [10]
inactive: all other assays above

— PubChem BioAssay (EPA / NIEHS)
